Test results from PubChem BioAssay AID485284 (NMMLSC, 2010).
Measured potencies and affinities stand elsewhere.

Assay: loss of vesicle association with mouse CD8+ T cells – mouse 2C CD8+ T cells, flow cytometry, dose response (AID 485284);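 further: drosophila derived vesicles carrying Ld MHC with QL9 peptide plus B7-1 and ICAM-1; vesicle binding seen as anti-B7-1 PE fluorescence on CD8 gated cells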
Conditions: 2C mouse CD8+ T cell-exosome binding; at 45 µM (top of the series)
Work on `Cc1cc(C)n(C(=O)c2sc3cc(F)ccc3c2Cl)n1` yielded a binding remaining, % of control of 160%. Compound `CCOC(=O)Nc1sc(C)c(C)c1C(N)=O` has a binding remaining, % of control of 103%. Compound `Cc1ccc(S(=O)(=O)Nc2c3ccccc3nc(=O)n2-c2ccccc2)cc1` has a binding remaining, % of control of 71.8%. `Cc1ccccc1C(=O)NCC(=O)N1CCN(C/C=C/c2ccccc2)CC1` gave a binding remaining, % of control of 42.6%. `COc1ccc(C(O)c2coc3ccc(O)c(CN(C)C)c23)cc1` (centres undefined) gave a binding remaining, % of control of 113%. `CS(=O)(=O)c1cccc(-c2csc(N3CCC(C(N)=O)CC3)n2)c1` gave a binding remaining, % of control of 150%. With `O=C(NCc1cccnc1)C(=O)NCC(c1ccco1)N1CCN(c2ccccc2)CC1` (centres undefined) the binding remaining, % of control was 110%. For `COc1cc(OC)c2cc(C(=O)N[C@H](C(=O)N3CCC[C@H]3C(=O)O)C(C)C)n(C)c2c1`, the binding remaining, % of control was 99.6%. `O=C(Cc1cccs1)Nc1cc(S(=O)(=O)N2CCCCC2)ccc1Cl` showed a binding remaining, % of control of 121%. `COc1ccc(NS(=O)(=O)c2cc(NC(=O)C3CC3)ccc2N2CCCCC2)cc1` gave a binding remaining, % of control of 49.3%. Work on `CC(=O)c1cccc(NC(=O)c2ccncc2)c1` yielded a binding remaining, % of control of 35.3%. For `CN1CCN(S(=O)(=O)c2cccc(C(=O)Nc3cc(C(F)(F)F)ccc3N3CCCCC3)c2)CC1`, the binding remaining, % of control was 51.4%. Compound `COc1ccc(CC(=O)OCC(=O)N2CCN(S(=O)(=O)c3ccc(C)cc3C)CC2)cc1` has a binding remaining, % of control of 102%. For `CC(C)C(C(=O)NC1=NCCS1)c1ccc(Cl)cc1` (centres undefined), the binding remaining, % of control was 31.2%. `CC1CCN(S(=O)(=O)Cc2ccccc2Cl)CC1` gave a binding remaining, % of control of 118%. Work on `COc1ccc(OC)c(NC(=O)CCN2CCCCC2)c1` yielded a binding remaining, % of control of 220%. In the case of `COc1ccc([C@H]2CC(=O)C=C(c3cccc(Cl)c3)C2)cc1`, the binding remaining, % of control is reported as 141%. Work on `O=C(c1ccco1)N1CCN(C(c2ccccc2Cl)c2nnnn2Cc2ccco2)CC1` (centres undefined) yielded a binding remaining, % of control of 17.4%. `CCOc1ccc(NC(=O)CN(C)C(=O)c2ccc(N3CCOCC3)c([N+](=O)[O-])c2)cc1OCC` showed a binding remaining, % of control of 134%. `Cc1ccc(S(=O)(=O)N2CCN(S(=O)(=O)N(C)C)CC2)c(C)c1` showed a binding remaining, % of control of 32.6%. `COc1ccccc1NS(=O)(=O)c1ccc(C)c(NC(=O)c2ccc(S(=O)(=O)N3CCCCCC3)cc2)c1` gave a binding remaining, % of control of 134%. Work on `CCOC(=O)c1cnc(=O)[nH]c1C` yielded a binding remaining, % of control of 189%. Work on `CNCc1cn2cc(Cl)ccc2n1` yielded a binding remaining, % of control of 125%. `CCCCN(C(=O)C1CCC1)c1c(N)n(CC(C)C)c(=O)[nH]c1=O` showed a binding remaining, % of control of 53.6%. Compound `C=CCNC(=S)Nc1sc2c(c1C(N)=O)CCCC2` has a binding remaining, % of control of 163%. Compound `COc1ccc(N2CC(C(=O)N[C@@H](C)C(=O)NCc3ccccc3OC)CC2=O)cc1` (some centres undefined) has a binding remaining, % of control of 24.3%. With `O=C(NCCc1nc2ccc(Cl)cc2[nH]1)C1CCC(=O)N(Cc2cccc(F)c2)C1` (centres undefined) the binding remaining, % of control was 110%. `NC(=O)NC(=O)COC(=O)CN1C(=O)C2CCCCC2C1=O` (centres undefined) showed a binding remaining, % of control of 164%. `CCOC(=O)C1CCN(C(=O)c2ccc(NC(=O)C3CCCO3)cc2)CC1` (centres undefined) showed a binding remaining, % of control of 218%. For `COc1ccc(NC(=O)CN2CCN(S(=O)(=O)c3ccc(Cl)cc3)CC2)cc1`, the binding remaining, % of control was 79.2%. Work on `COc1ccc([C@H]2CC(=O)C=C(c3cc(F)ccc3OC)C2)cc1` yielded a binding remaining, % of control of 109%. `Cc1ccc(NC(=O)CN2C(=O)N/C(=C/c3ccc(C)s3)C2=O)cc1` gave a binding remaining, % of control of 46%. For `O=C(CN1C(=O)NC2(CCCCCC2)C1=O)N1CCN(c2ccccc2)CC1`, the binding remaining, % of control was 158%. `COc1ccc(NC(=O)[C@H](C)NC(=O)C2CCN(S(=O)(=O)c3ccc(C)cc3)CC2)cc1` showed a binding remaining, % of control of 108%.
